# Most compounds without a hit are left out; they make up all but 13% or so of the library.
# HCV inhibitor: qHTS Assay for Inhibitors of Hepatitis C Virus (HCV); Huh7.5.1 HCVcc-Cre infection, luciferase reporter, 44 h; Potency, µM (highest dose often 41.8 µM), for the others: at the highest dose activity change, negative = inhibition, most hits filed as inhibitors; hit rate 3.4% among 340,000; AID 651820, 2012; further: potency means the concentration at half of the fitted maximal effect
#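 Reporter virus HCVcc-Cre (~0.5 moi) infects cells exposed to compound; seeding density 1,000 cells/well with 4 h settling beforehand. Luminescence, 15 sec read, taken 44 h post-infection following a 15 min RT substrate incubation.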
# Pf growth 96h: Primary qHTS for delayed death inhibitors of the malarial parasite plastid, 96 hour incubation; P. falciparum luciferase reporter growth, 96 h; hit rate 6.9% among 320,000; Potency, µM (highest dose often 28.7 µM), without a hit: at the highest dose activity change, negative = inhibition, most hits filed as inhibitors; AID 504834, 2011; further: potency means the concentration at half of the fitted maximal effect
#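 Infected RBCs, 2% Hct / 0.05% parasitemia final; luciferase-reporter P. falciparum; cpd 96 h, 37 C, 5% CO2; luciferase detection reagent; luminescence.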
# Pf growth 48h: Primary qHTS for delayed death inhibitors of the malarial parasite plastid, 48 hour incubation; Potency, µM (titrated, usually from 28.7 µM), for the others: at the highest dose activity change, negative = inhibition, usual class: inhibitors; P. falciparum luciferase growth in erythrocytes, 48 h; hit rate 5.9% among 310,000; further: potency means the concentration at half of the fitted maximal effect
#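 Growth was read as firefly luciferase luminescence after a 48 h, 37 C, 5% CO2 exposure of compounds to reporter-bearing P. falciparum cultures (0.1% parasitemia, 2% hematocrit final) in Albumax-supplemented RPMI 1640.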
# HCMV antiviral: qHTS Assay for inhibitors of the human cytomegalovirus (HCMV) | HFF cells, HCMV-luciferase reporter, 72 h; active compounds read low | activity change, negative = inhibition, % at 57.5 µM | hit rate 4.5% among 410,000; in the data active means activity change below about -60%; inconclusive means no clear call, values can overlap the other calls; inactive means above about -39%
#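 Luciferase read-out from HCMV-luciferase-infected HFFs (MOI 1 PFU/cell) 72 h post infection at 37C; compounds added after 16 h cell attachment; activity normalized between buffer-only basal and Salinomycin (10uM) inhibitor controls.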
# * marks the source's active call; other numbers are inactive results; ? = inconclusive; . = no result shown; [ ] = another dose, or the depositor's remark. Unless noted, the call rests on the fitted dose curve; in most records, active means well fitted inhibition curve with a large enough effect; inconclusive means small, poorly fitted or top-dose-only effect, or another doubt; inactive means no such curve, though single readings can be large or run the other way. On the % scale 0 is the no-effect control and ±100 the full control effect.
SMILES,HCV inhibitor,Pf growth 96h,Pf growth 48h,HCMV antiviral
Cc1ccc([C@H]2N[C@]3(CCCN(Cc4ccco4)C3=O)[C@H]3C(=O)N(C)C(=O)[C@@H]23)cc1,.,.,.,11.4
CCOC(=O)c1cnc(-c2ccccc2)nc1Oc1ccc(OC)cc1,-9.6%,5.22µM*,8.28µM*,?
O=C(COC(=O)c1cc([N+](=O)[O-])ccc1NCCO)Nc1ccc2c(c1)OCO2,11.2µM*,-3.2%,21.2%,-9.1
N#Cc1cc2sc3nnc(-c4ccncc4)n3c2cc1C#N,?,?,13.1µM*,-62.1*
COc1ccc(C2C3=C(CC(C)(C)CC3=O)Oc3ncn(CCO)c(=N)c32)cc1OC (centres undefined),7.6%,229.6%,.,-30.5
CCOc1ccc(N2CC(c3nc(-c4cc(OC)c(OC)c(OC)c4)no3)CC2=O)cc1 (centres undefined),.,.,.,13.0
CCOC(=O)c1ccc(NC(=O)c2cn3c4c(ccc(Cl)c4c2=O)OC(C)C3)cc1 (centres undefined),.,.,.,1.1
COc1cc2[nH]c(=O)n(Cc3ccc(C(=O)N4CCN(c5cc(Cl)ccc5C)CC4)cc3)c(=O)c2cc1OC,.,.,.,-4.1
CSc1ccccc1OCc1cc(C(=O)N2CCc3c(Cl)cccc3C2)no1,12.6µM*,?,17.4%,?
Cc1ccc(CNC(=O)c2cc(-c3ccc(C)c(C)c3)nc3ccccc23)cc1,.,.,.,6.8
O=C1CC(c2cccc(Br)c2)c2cc3c(cc2N1)CCC3 (centres undefined),?,?,?,-65.4*
Cc1ccc2c(c1)N(C)/C(=C/c1cccc[n+]1C)S2,?,0.465µM*,5.3%[0.00184 µM],-97.9*
CN(C)c1oc(-c2ccccc2Cl)nc1S(=O)(=O)c1ccccc1,-12.6%,6.57µM*,.,54.9
CCC[C@@H]1C[C@@H](C(=O)N[C@@H]([C@H]2O[C@H](SC)[C@H](O)[C@@H](O)[C@H]2O)[C@@H](C)O)N(C)C1,.,0.169µM*,2.69µM*,.
CN1/C(=C/c2cccc[n+]2C)Sc2ccccc21,?,2.5%,1.17µM*,-96.5*
COc1ccc(S(=O)(=O)Nc2cc3c(cc2N2CCOCC2)n(C)c(=O)n3C)cc1,.,.,.,60.8
N#Cc1c(-c2ccc(F)cc2)nc2n(c1=O)CCS2,22.4µM*,-17.6%,.,-17.2
COc1ccc(NC(=O)Nc2nnc([C@@H]3C[C@H](O)[C@@H](CO)O3)s2)cc1,.,.,.,-1.2
COc1ccc(CSc2nnc(Cc3sc(-c4ccccc4)nc3-c3ccccc3)o2)cc1,-6.4%,2.08µM*,11.7µM*,-21.1
Cn1cc([N+](=O)[O-])c(C(=O)Nc2ccc(Br)cn2)n1,11.2µM*,53.8%,44.5%,-64.8*
COc1ccccc1CN1CCN(C2CCN(C(=O)Nc3ccccc3)CC2)C(=O)C1=O,.,.,.,12.3
CCOc1ccc(CCNC(=O)Cn2ncn3c(cc4sc(C)cc43)c2=O)cc1OCC,.,.,.,37.1
Cn1c(SCC(=O)c2ccc3c(c2)OCO3)nnc1C1COc2ccccc2O1 (centres undefined),3.6%,11.7µM*,?,-4.3
COc1ccc(-c2cc3nc(C)cc(-c4ccc(OC)cc4)n3n2)cc1,10µM*,?,?,19.7
CCOC(=O)N1CCC(NC(=O)c2ccc3c(c2)N(Cc2ccc(C)cc2)CCS3)CC1,-7.0%,?,?,-6.9
SMILES,HCV inhibitor,Pf growth 96h,Pf growth 48h,HCMV antiviral
CCOc1ccc(-c2nn(-c3ccccc3)cc2C2NC(=O)NC(C)=C2C(=O)OC(C)C)cc1C (centres undefined),.,.,.,-9.9
CCCS(=O)(=O)c1c(S(=O)(=O)CCC)c2c(N)cccn2c1C(=O)c1ccc(OC)cc1,25.1µM*,-1.0%,?,?
CCOc1ccc(-c2nnc3sc(COc4ccccc4)nn23)cc1,16.3%,11.7µM*,-8.7%,44.1
COc1ccc(S(=O)(=O)c2cnc(SCC(=O)Nc3cc(F)ccc3C)[nH]c2=O)cc1Cl,.,.,.,-11.0
COc1ccc(N2CCN(c3oc(/C=C/c4ccccc4OC)nc3C#N)CC2)cc1,.,.,.,-25.9
O=C1C=CC(=O)N1c1ccc(O)cc1,-2.5%,19.2%,36.2%,8.1
CC[C@H](C)[C@@H](CN[C@H](CCCCNC)CNC)NCC1CCCC1,9.7%,?,-10.9%,?
CCCN1CCN(CCCNC(=O)c2cc3c(=O)n(C)c4ccccc4c3n2C)CC1,-18.7%,3.2%,.,-3.1
CCOc1ccc(NC(=O)c2ccc3nc(Cc4ccccc4)oc3c2)cc1,.,.,.,-15.5
O=C1C(Cc2ccccc2)Nc2ncnc(N3CCc4ccccc4C3)c2N1Cc1ccc(Cl)cc1 (centres undefined),5.7%[8.37 µM],6.57µM*,14.7µM*,.
COCCn1c(SCC(=O)Nc2cccc(C(=O)OC)c2)nc2ccccc2c1=O,-25.2%,49.4%,13.1µM*,-15.9
COc1ccc(OC)c(S(=O)(=O)Nc2cc3c(cc2C)n(C)c(=O)c(=O)n3C)c1,.,.,.,57.7
O=C(c1ccccc1)N(Cc1nc2ccccc2c(=O)[nH]1)C1CCCC1,7.9%,12.6%,?,-3.1
O=C(Nc1ccccc1N1CCCCC1)c1ccc(F)c(S(=O)(=O)N2CCOCC2)c1,10µM*,?,13.1µM*,-35.2
O=C1C=CC(=O)N1c1ccc(OC(F)F)cc1,?,9.28µM*,5.4%,-18.7
CCCCOP(=O)(c1ccc(N(C)C)cc1)C(O)c1cccnc1 (centres undefined),-2.2%,37.3%,1.7%,0.5
Cc1ccc(NC(=O)c2csnn2)c(C)c1,7.6%,-8.0%,47.4%,-32.9
NC(=O)COC(=O)c1c2c(nc3ccccc13)CCC2,-2.5%,-3.8%,217.9%,32.5
COc1ccc(S(=O)(=O)N(CC(=O)NCCSc2ccccc2)c2ccc(Cl)cc2)cc1,.,.,.,-16.5
Nc1cccc(C(=O)OCC(=O)Nc2cccc3c2C(=O)c2ccccc2C3=O)c1,-3.6%,-12.3%,19.8%,-8.5
CNC1(C)[C@H]2CC[C@H](C2)C1(C)C (some centres undefined),-10.3%,.,.,13.4

# Source: PubChem BioAssay (National Center for Advancing Translational Sciences (NCATS))
